From PubChem
Only some compounds are listed: those with a hit (about 11% of all), similar ones and a draw of the others.
VP16 counter = Gal4-VP16 reporter inhibition counter-screen; Drosophila S2 Gal4-VP16 UAS-luciferase, luminescence, 20 h; Potency, µM (titrated, usually from 53.6 µM), actives largely listed as inhibitors; actives 3.5% (n = 310,000); AID 2546;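 also: Gal4-VP16 expression switched on by copper sulfate through the metallothionein promoter; nearly all actives have a fitted effect of over 50% in size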
SW480 rereplic = inducers of DNA re-replication in SW480 colon cancer cells | SW480 DNA re-replication, Hoechst DNA content imaging, 48 h | Potency, µM (titrated, usually from 46.1 µM), most hits filed as activators | actives 1.8% (n = 340,000); also: nearly all actives have a fitted effect of over 55% in size
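Image-based read-out: total Hoechst fluorescence of nuclei (405 nm excitation, 500-530 nm emission), with hits raising the fraction of high-intensity nuclei. SW480 colon cells incubated 48 hr with compounds at 37 C.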
MCF10A rereplic = DNA re-replication induction in MCF 10a cells | actives 2.9% (n = 350,000) | Potency, µM (titrated, usually from 46.1 µM), most hits filed as activators | AID 624296 | MCF 10A DNA re-replication, Hoechst nuclear intensity, 48 h; also: nearly all actives have a fitted effect of over 50% in size
RORgamma inh = inhibitors of mouse ROR gamma transcriptional activity | Drosophila S2 Gal4-RORgamma UAS-luciferase reporter, 20 h | AID 2551 | Potency, µM (series often up to 53.6 µM), most hits filed as inhibitors | actives 5.4% (n = 310,000); also: nearly all actives have a fitted effect of over 60% in size
Target sequence (P51450 whole entry, looked up, the tested form may be a part): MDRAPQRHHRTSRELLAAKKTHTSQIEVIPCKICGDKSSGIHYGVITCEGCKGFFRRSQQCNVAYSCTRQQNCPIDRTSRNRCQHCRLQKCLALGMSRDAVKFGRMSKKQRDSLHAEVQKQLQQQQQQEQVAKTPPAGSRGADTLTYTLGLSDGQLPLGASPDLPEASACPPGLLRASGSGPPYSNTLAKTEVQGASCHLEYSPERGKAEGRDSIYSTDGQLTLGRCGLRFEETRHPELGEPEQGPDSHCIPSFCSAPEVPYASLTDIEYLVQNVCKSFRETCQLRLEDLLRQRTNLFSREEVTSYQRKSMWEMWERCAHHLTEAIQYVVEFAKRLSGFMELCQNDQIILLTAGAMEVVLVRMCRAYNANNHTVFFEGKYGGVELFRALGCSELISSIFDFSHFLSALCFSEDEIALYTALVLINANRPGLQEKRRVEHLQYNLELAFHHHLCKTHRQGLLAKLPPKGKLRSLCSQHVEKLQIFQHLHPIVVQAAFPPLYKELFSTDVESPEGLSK
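Drosophila S2 cells stably expressing Gal4-DBD/mouse RORγ fusion under metallothionein promoter plus UAS-luciferase; compound 1 h, then 700 uM CuSO4 induction for 20 h at ambient temperature; inhibition read as reduced luminescence.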
IL1B secr inh = blocks inflammasome-driven IL-1 beta release; THP-1 LPS/ATP IL-1B secretion, AlphaLISA, 16 h; active compounds read low; activity change, % at 57.5 µM; actives 4.7% (n = 360,000); AID 743279; in the data active = activity change below about -50%; inconclusive = mostly about -30% to -49%
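THP-1 cells pretreated 1 hr with compounds (up to 57.5 uM final), then stimulated with LPS (250 ng/mL final) plus ATP (1.25 mM final); secreted IL-1B measured by AlphaLISA after 16 hr, decreased signal indicating inhibition.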
Hits are given with their value; i = inactive; ? = inconclusive; nt = no result given; [ ] = another dose, or the depositor's remark. Unless noted, calls follow the shape of the dose curve; as a rule, active = well fitted curve in the direction sought with a large enough effect; inconclusive = small, poorly fitted or top-dose-only effect, or another doubt; inactive = no such curve, though single readings can be large; an effect the other way counts as inactive or inconclusive.

SMILES	VP16 counter	SW480 rereplic	MCF10A rereplic	RORgamma inh	IL1B secr inh
CCOC(=O)[C@]12Cc3c(cc(OC)c(OC)c3OC)[C@H]1N(C(C)C)C(=O)c1ccccc12	nt	nt	nt	nt	-113.5
CCOC(=O)c1cccc(NS(=O)(=O)c2ccc(NC(C)=O)cc2)c1	5.01µM	i	i	?	i
CN1CC(C(=O)c2ccc(F)cc2)C(c2c(F)cccc2Cl)C1 (centres undefined)	i[10 µM]	i	i	i	i
C=C1C(C)C2C(Cc3ccccc3)NC(=O)C23OC(=O)/C=C/C(O)CCCC(C)C/C=C/C3C1O (centres undefined)	nt	9.2µM	6.5µM	nt	i
CCOC(=O)[C@]12Cc3ccccc3[C@H]1N(C(C)C)C(=O)c1cc(OC)ccc12	nt	nt	nt	nt	-116.1
Cn1cccc1/C=C1/C(=O)NC(=O)N(C(C)(C)C)C1=O	i	i	i	i	i
Cc1ccc(S(=O)(=O)N2CN3CCN(C3)C2)cc1	i	i	i	i	i
COC(=O)C1=C(c2ccc(OC(F)(F)F)cc2)C[C@@H]2CC[C@H]1N2C(=O)NCc1cccc2ccccc12	nt	i[9.22 µM]	i	nt	-71
Nc1ccc([N+](=O)[O-])cc1[N+](=O)[O-]	i	nt	nt	i	nt
NCC(N)C(=O)c1ccccc1 (centres undefined)	i	nt	nt	i	nt
O=C1NC(=O)C(=Cc2ccccc2OCCOc2ccc([N+](=O)[O-])cc2)C(=O)N1	i	?	18µM	i	?
COc1ccccc1N1C(=O)NC(=O)/C(=C\c2cnn(-c3ccccc3)c2)C1=O	i	?	?	i	-89.7
CCCCOC(=O)c1ccccc1N	i	?	i	i	i
Cc1nn(Cc2ccccc2)c(C)c1C=C1C(=O)NC(=O)NC1=O	i	i	i	i	-106.1
COc1cc(OC2CCN(C(C)=O)CC2)ccc1C(=O)N1CCC(N2C(=O)OCc3ccccc32)CC1	i	nt	nt	i	nt
Cc1cccc(N2C(=O)NC(=O)/C(=C\c3cnc(-c4ccccc4)nc3)C2=O)c1	i	i	i	i	i
CCN(CC)c1ccc(/C=C2/C(=O)NC(=O)N(Cc3ccco3)C2=O)cc1	i	i	i	i	-64
COC(=O)c1nc(-c2ccc3c(n2)C(=O)C(N)=C(OC)C3=O)c(N)c(-c2ccc(OC)c(OC)c2O)c1C	i	?	?	i	-55
COC(=O)C1=C(c2ccc(-c3ccccc3)c(F)c2)C[C@@H]2CC[C@H]1N2C(=O)NC1CCCCC1	nt	i	i	nt	-59.7
COC(=O)C1=C(c2ccc(OC(F)(F)F)cc2)C[C@@H]2CC[C@H]1N2C(=O)NCCOc1ccc(OC)cc1	nt	i[9.22 µM]	i	nt	-54
COC(=O)C1=C(c2ccc(F)cc2F)C[C@@H]2CC[C@H]1N2C(=O)NC1CCCCC1	nt	i	i	nt	i
c1ccc2c(c1)[IH]c1ccccc1-2	nt	?	i	nt	-94
C/C=C(\C)C(=O)N[C@@H](c1ccccc1)[C@@H](O)C(=O)O[C@H]1C[C@@]2(O)[C@@H](OC(=O)c3ccccc3)C3[C@](C)(C(=O)[C@H](O)C(=C1C)C2(C)C)[C@@H](O)C[C@H]1OC[C@@]31OC(C)=O (some centres undefined)	i	8.2µM	?	?	i
O=C1NC(=O)N(Cc2ccccc2)C(=O)/C1=C/c1cnn(-c2ccccc2)c1	i	nt	nt	i	nt
COc1ccc2nc(NC(=O)CCc3nc(C4=CCN(C)CC4)no3)sc2c1	i	i	i	?	i
SMILES	VP16 counter	SW480 rereplic	MCF10A rereplic	RORgamma inh	IL1B secr inh
CC(C)=CCCC1(C)C=Cc2c(O)c3c(c(CC=C(C)C)c2O1)OC12C(=CC4CC1C(C)(C)OC2(C/C=C(/C)C(=O)O)C4=O)C3=O (centres undefined)	5µM	nt	nt	3.2µM	nt
CC(=O)OCC(=O)[C@@H]1CC[C@H]2[C@H]3CC[C@H]4C[C@@H](O)CC[C@]4(C)[C@@H]3C(=O)C[C@@]12C	i	i	i	i	nt
COc1ccc(C2CN(C)CC2C(=O)c2ccc(F)cc2)cc1Cl (centres undefined)	i	i	i	i	-57.9
COc1cc2c(c(OC)c1OC)-c1ccc(C(=O)O)cc1[C@@H](NC(C)=O)CC2	nt	i	i	nt	nt
c1ccc(NNc2ccccc2)cc1	i	nt	nt	i	nt
Cc1cc(O)c(CN2CC=C(c3ccccc3)CC2)cc1C(C)C	i	?	?	i	i
